Each structure is given as a SMILES string. Among all 39,000 compounds or so, about 1,500 (3.8%) were called active. The sample as a whole holds a higher share of actives than the screen did.

The results in this text go back to the antibiotic and cytotoxicity screens of Wong et al. (2023).

The test system of the assay is HSkMC (human skeletal muscle cells). As to the kind of experiment: cytotoxicity call (relative viability < 0.9). The note with it: 10 µM.
Turning to `C[C@@H]1CCCCO[C@@H](CN(C)C(=O)Nc2ccc(C(F)(F)F)cc2)[C@H](C)CN([C@H](C)CO)C(=O)c2cc(NS(=O)(=O)c3ccc(F)cc3)ccc2O1`, the cytotoxicity call was “inactive”.

For the compound `C[C@@H]1CN([C@@H](C)CO)C(=O)Cc2cc(NS(C)(=O)=O)ccc2O[C@H]1CN(C)S(=O)(=O)c1cccs1`, the cytotoxicity call is “inactive”.

Consider `N#Cc1c(Oc2ccc(F)c(NC(=O)Cc3cccc(C(F)(F)F)c3)c2)ccc2nc(NC(=O)C3CC3)sc12`, for which the cytotoxicity call was “active”.

Consider `C[C@H]1CN([C@@H](C)CO)C(=O)c2cc(NC(=O)CCN3CCOCC3)ccc2O[C@H]1CN(C)S(=O)(=O)c1ccc(F)cc1`, for which the cytotoxicity call was “inactive”.

For the compound `C[C@@H]1CN([C@@H](C)CO)C(=O)Cc2cc(NS(=O)(=O)c3ccccc3)ccc2O[C@@H]1CN(C)Cc1ccc(C(=O)O)cc1`, the cytotoxicity call was “inactive”.

As for `C[C@@H]1CN([C@H](C)CO)C(=O)c2cccc(NC(=O)Nc3ccc(C(F)(F)F)cc3)c2O[C@H]1CN(C)Cc1ccc(Cl)c(Cl)c1`, the cytotoxicity call is “active”.

In the case of `CC1=CC[C@H](C(C)(C)O)CC1`, the cytotoxicity call is “inactive”.

For `Nc1nc(Cl)nc2c1ncn2[C@H]1C[C@H](O)[C@@H](CO)O1`, the cytotoxicity call is “active”.

With `CO[C@@H](CN(C)S(=O)(=O)c1cccc(Cl)c1)[C@@H](C)CN([C@H](C)CO)S(=O)(=O)c1cccc(Cl)c1`, the cytotoxicity call is “inactive”.

Turning to `COc1ccc(C#Cc2ccc3c(c2)[C@]2(C(=O)N3)[C@H](c3ccccc3OCCO)N3[C@H](c4ccccc4)[C@H](c4ccccc4)OC(=O)[C@H]3[C@@H]2C(=O)O)cc1`, the cytotoxicity call was “inactive”.

As to `CCNC(=O)C[C@H]1C=C[C@@H](NC(=O)C2CC2)[C@H](CO)O1`, the cytotoxicity call was “inactive”.

Regarding `CC1CC2C3CC(F)C4=CC(=O)C=CC4(C)C3(F)C(O)CC2(C)C1(O)C(=O)COC(=O)C(C)(C)C` (centres undefined), the cytotoxicity call was “inactive”.

For the compound `O=C(C[C@H]1CC[C@@H]2[C@H](COC[C@H](O)CN2S(=O)(=O)c2ccc(Cl)cc2)O1)NCC1CCCCC1`, the cytotoxicity call is “inactive”.

As for `COc1ccc(S(=O)(=O)N(C)C[C@@H]2OCCCC[C@@H](C)Oc3ccc(NC(=O)Nc4ccccc4)cc3C(=O)N([C@@H](C)CO)C[C@H]2C)cc1`, the cytotoxicity call is “inactive”.

On to `C[C@@H]1CN([C@H](C)CO)C(=O)Cc2cc(NC(=O)Nc3ccccc3)ccc2O[C@H]1CN(C)Cc1ccc(-c2ccccc2)cc1`, for which the cytotoxicity call is “inactive”.

On to `C[C@H](CO)N1C[C@H](C)[C@@H](CN(C)C(=O)Nc2ccc(C(F)(F)F)cc2)OCCCC[C@H](C)Oc2ccc(NS(=O)(=O)c3ccccc3)cc2C1=O`, for which the cytotoxicity call is “inactive”.

`Fc1ccc(Nc2ncnc3sc(-c4ccccc4)cc23)cc1`: the cytotoxicity call was “active”.

In the case of `C[C@H](CO)N1C[C@H](C)[C@@H](CN(C)C(=O)C2CCCCC2)OCCCC[C@H](C)Oc2ccc(NS(=O)(=O)c3cccs3)cc2C1=O`, the cytotoxicity call was “inactive”.

As for `Cc1ccc(S(=O)(=O)Nc2ccc3c(c2)C(=O)N([C@H](C)CO)C[C@@H](C)[C@H](CN(C)S(=O)(=O)c2ccc(Cl)cc2)OCCCC[C@@H](C)O3)cc1`, the cytotoxicity call is “inactive”.

For the compound `Cc1noc(C)c1S(=O)(=O)Nc1ccc2c(c1)CC(=O)N([C@@H](C)CO)C[C@H](C)[C@@H](CN(C)CC1CC1)O2`, the cytotoxicity call is “inactive”.

Regarding `Cc1nc(C)n(C(=O)N2CCOCC2)n1`, the cytotoxicity call is “inactive”.

In the case of `C[C@@H]1CN([C@@H](C)CO)C(=O)Cc2cc(NC(=O)CCC(F)(F)F)ccc2O[C@H]1CN(C)Cc1ccc(-c2ccccc2)cc1`, the cytotoxicity call is “active”.

Consider `Cc1noc(C)c1NC(=O)Nc1cccc2c1O[C@@H](CN(C)C(=O)Nc1cccc3ccccc13)[C@@H](C)CN([C@H](C)CO)C2=O`, for which the cytotoxicity call is “inactive”.

As to `COc1ccccc1C(=O)Nc1ccc2c(c1)C(=O)N(C)[C@H]1CC[C@@H](CC(=O)NCc3ccc(Cl)c(Cl)c3)O[C@@H]1CO2`, the cytotoxicity call is “active”.

On to `C[C@H]1CCCCO[C@H](CN(C)C(=O)Nc2ccc(C(F)(F)F)cc2)[C@@H](C)CN([C@@H](C)CO)C(=O)c2cc(NS(=O)(=O)c3ccccc3)ccc2O1`, for which the cytotoxicity call is “active”.

On to `C[C@H]1CCCCO[C@H](CN(C)C(=O)Nc2cccc3ccccc23)[C@@H](C)CN([C@@H](C)CO)C(=O)c2cc(NS(=O)(=O)c3cccs3)ccc2O1`, for which the cytotoxicity call is “inactive”.

As for `Cc1ccc(S(=O)(=O)N(C)C[C@@H]2Oc3ccc(NC(=O)Nc4ccc(C(F)(F)F)cc4)cc3C(=O)N([C@@H](C)CO)C[C@H]2C)cc1`, the cytotoxicity call was “inactive”.

Take `COCCCNC(=O)[C@@]1(Sc2ccc(C)cc2)CC(=O)N(Cc2ccccc2Cl)[C@@H]1c1ccc(CO)cc1`: the cytotoxicity call is “inactive”.

As to `COc1ccccc1CNC(=O)C[C@H]1CC[C@@H]2[C@H](COC[C@H](O)CN2C(=O)Nc2ccc(F)cc2)O1`, the cytotoxicity call was “inactive”.

Take `C[C@H]1CN([C@@H](C)CO)C(=O)c2cccc(NC(=O)Nc3cccc4ccccc34)c2O[C@H]1CN(C)C(=O)Nc1ccccc1`: the cytotoxicity call was “inactive”.

Consider `C[C@@H]1CN([C@@H](C)CO)C(=O)c2cc(NS(=O)(=O)c3ccc(Cl)cc3)ccc2O[C@H]1CN(C)Cc1ccc(Oc2ccccc2)cc1`, for which the cytotoxicity call was “inactive”.

Consider `C[C@H]1CN([C@@H](C)CO)C(=O)c2c(c3ccccc3n2C)-c2ccccc2CO[C@@H]1CN(C)C(=O)c1cc(Cl)cc(Cl)c1`, for which the cytotoxicity call was “inactive”.

On to `CCN1C(=O)[C@H]2[C@H]3[C@H](O)[C@H](O)C/C(=N\OC[C@@H](O)COCc4ccco4)[C@@H]3CC[C@H]2C1=O`, for which the cytotoxicity call is “inactive”.

Turning to `C[C@H](CO)N1C[C@H](C)[C@@H](CN(C)S(=O)(=O)c2cn(C)cn2)Oc2ccc(NC(=O)Cn3cnnn3)cc2C1=O`, the cytotoxicity call was “inactive”.

Turning to `Cc1ccc(S(=O)(=O)Nc2ccc3c(c2)C(=O)N([C@H](C)CO)C[C@@H](C)[C@H](CN(C)CC2CCCCC2)OCCCC[C@@H](C)O3)cc1`, the cytotoxicity call was “inactive”.

Consider `C[C@H]1CN([C@@H](C)CO)C(=O)CCCn2nncc2CO[C@@H]1CN(C)S(=O)(=O)c1ccc(-n2cccn2)cc1`, for which the cytotoxicity call is “inactive”.

As for `C[C@@H]1CN([C@H](C)CO)C(=O)Cc2cc(NC(=O)Nc3ccccc3)ccc2O[C@@H]1CN(C)C(=O)Nc1cccc2ccccc12`, the cytotoxicity call is “inactive”.

As for `CO[C@H]1CN(C)C(=O)c2cc(NS(=O)(=O)c3cn(C)cn3)ccc2OC[C@H](C)N(Cc2cccc(F)c2)C[C@@H]1C`, the cytotoxicity call was “inactive”.

On to `C[C@@H]1CCCCO[C@H](CN(C)C(=O)c2ccncc2)[C@H](C)CN([C@H](C)CO)C(=O)c2cc(NC(=O)C3CCCCC3)ccc2O1`, for which the cytotoxicity call was “inactive”.
